{
  "source": "PubChem BioAssay (NCATS)",
  "note": "Records with an inconclusive call do not appear. A call without a number means that no potency is given here. The source made the active and inactive calls. The call rests on the fitted dose curve; in most records, active means well fitted cell-killing curve with a large enough effect; inconclusive means small, poorly fitted or top-dose-only effect, or effect the other way; inactive means flat fitted curve, though single readings scatter. Potency means the concentration at half of the fitted maximal effect.",
  "data": [
    {"tested_on": "CAOV3", "assay": "Primary qHTS to identify gynecologic anti-cancer compounds using libraries of approved drugs and bioactive compounds (AID 1345084); further: nearly all actives have a fitted effect of over 55% in size", "conditions": "Gynecologic cancer cell panel viability, ATPlite luminescence, 48 h; series mostly up to 57.5 µM", "outline": "(§1)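 Five-point cytotoxicity, 48 h drug exposure at 37 C, 5% CO2, on cells seeded 16 h beforehand. ATP content read by ATPlite luminescence.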", "values": [
      {"smiles": "COc1ccc(C(=O)c2ccccc2O)c(O)c1", "Potency": "inactive"},
      {"smiles": "CCC1NC(=O)c2cc(S(N)(=O)=O)c(Cl)cc2N1", "note": "(configuration not stated)", "Potency": "inactive"},
      {"smiles": "OC1C(O)C(O)C(O)C(O)C1O", "note": "(configuration not stated)", "Potency": "inactive"},
      {"smiles": "COc1ccc(C(=O)c2ccccc2)c(O)c1", "Potency": "inactive"},
      {"smiles": "CN(Cc1ccc(C(C)(C)C)cc1)Cc1cccc2ccccc12", "Potency": "inactive"},
      {"smiles": "COP(=O)(OC)OC(c1ccc(Cl)cc1)P(=O)(OC)OC", "note": "(configuration not stated)", "Potency": "inactive"},
      {"smiles": "Nc1nc(N)c(-c2ccccc2)s1", "Potency": "inactive"},
      {"smiles": "CO[C@]12C[C@@H](COC(=O)c3cncc(Br)c3)CN(C)[C@@H]1Cc1cn(C)c3cccc2c13", "Potency": "inactive"},
      {"smiles": "O=C(NCCc1c[nH]c2ccccc12)c1cccnc1", "Potency": "inactive"},
      {"smiles": "CCN[C@@H]1C[C@H](N)[C@@H](OC2OC(CN)=CCC2N)[C@H](O)[C@H]1O[C@H]1OC[C@](C)(O)[C@H](NC)[C@H]1O", "note": "(some centres not stated)", "activity change, negative = cytotoxicity": "0% [at 0.462 µM] (inactive)"},
      {"smiles": "CCOC(=O)c1ccc(N)cc1", "Potency": "inactive"},
      {"smiles": "CN(C)CCC[C@@]1(c2ccc(F)cc2)OCc2cc(C#N)ccc21", "Potency": "inactive"},
      {"smiles": "CCCCCCCCCCCCCCCC(=O)O", "Potency": "inactive"},
      {"smiles": "NC(N)=NN=C(/C=C/c1ccc([N+](=O)[O-])o1)/C=C/c1ccc([N+](=O)[O-])o1", "Potency": "6.31 µM (active)"},
      {"smiles": "CN1CCN(c2c(F)cc3c(=O)c(C(=O)O)cn4c3c2SCC4)CC1", "Potency": "inactive"},
      {"smiles": "CNCCc1ccccn1", "Potency": "inactive"},
      {"smiles": "CCCc1ncc(C[n+]2ccccc2C)c(N)n1", "Potency": "inactive"},
      {"smiles": "CC(C)(C)CC(C)(C)c1ccc(O)c(-n2nc3ccccc3n2)c1", "Potency": "inactive"},
      {"smiles": "COc1cc(C(=O)N2CCCCCCC2)cc(OC)c1OC", "Potency": "inactive"},
      {"smiles": "Cc1cc(-c2ccccc2)nnc1NCCN1CCOCC1", "Potency": "inactive"},
      {"smiles": "CC[N+](C)(CC)CCOC(=O)C(O)(c1ccccc1)C1CCCCC1", "note": "(configuration not stated)", "Potency": "inactive"},
      {"smiles": "C[C@@H](O)[C@H]1C(=O)N2C(C(=O)O)=C(S[C@@H]3CN[C@H](CNS(N)(=O)=O)C3)[C@H](C)[C@H]12", "Potency": "inactive"},
      {"smiles": "CC(C)(C)NC[C@H](O)COc1nsnc1N1CCOCC1", "Potency": "inactive"},
      {"smiles": "CC(C)(C)NCC(O)COc1cccc2c1C[C@H](O)[C@H](O)C2", "note": "(some centres not stated)", "Potency": "inactive"},
      {"smiles": "NC(=O)C1(N2CCCCC2)CCN(CCCC(=O)c2ccc(F)cc2)CC1", "Potency": "inactive"},
      {"smiles": "CC(=O)Nc1ncc([N+](=O)[O-])s1", "Potency": "inactive"},
      {"smiles": "FC1(F)C(F)(F)C(F)(F)C2(F)C(F)(F)C(F)(F)C(F)(F)C(F)(F)C2(F)C1(F)F", "note": "(configuration not stated)", "Potency": "inactive"}
    ]},
    {"tested_on": "CASKI", "assay": "Primary qHTS to identify gynecologic anti-cancer compounds using libraries of approved drugs and bioactive compounds (AID 1345084); further: nearly all actives have a fitted effect of over 55% in size", "conditions": "Gynecologic cancer cell panel viability, ATPlite luminescence, 48 h; series mostly up to 57.5 µM", "outline": "as §1", "values": [
      {"smiles": "N#C/C(=C1\\SCC(c2ccccc2Cl)S1)n1ccnc1", "note": "(configuration not stated)", "Potency": "inactive"},
      {"smiles": "COc1ccc(C(=O)c2ccccc2O)c(O)c1", "Potency": "inactive"},
      {"smiles": "CCC1NC(=O)c2cc(S(N)(=O)=O)c(Cl)cc2N1", "note": "(configuration not stated)", "Potency": "inactive"},
      {"smiles": "OC1C(O)C(O)C(O)C(O)C1O", "note": "(configuration not stated)", "Potency": "inactive"},
      {"smiles": "OC(C#CCN1CCCC1)(c1ccccc1)c1ccccc1", "Potency": "inactive"},
      {"smiles": "COc1ccc(C(=O)c2ccccc2)c(O)c1", "Potency": "inactive"},
      {"smiles": "CCC(Cc1c(I)cc(I)c(N)c1I)C(=O)O", "note": "(configuration not stated)", "Potency": "inactive"},
      {"smiles": "CN(Cc1ccc(C(C)(C)C)cc1)Cc1cccc2ccccc12", "Potency": "inactive"},
      {"smiles": "COP(=O)(OC)OC(c1ccc(Cl)cc1)P(=O)(OC)OC", "note": "(configuration not stated)", "Potency": "inactive"},
      {"smiles": "Nc1nc(N)c(-c2ccccc2)s1", "Potency": "inactive"},
      {"smiles": "CO[C@]12C[C@@H](COC(=O)c3cncc(Br)c3)CN(C)[C@@H]1Cc1cn(C)c3cccc2c13", "Potency": "inactive"},
      {"smiles": "O=C(NCCc1c[nH]c2ccccc12)c1cccnc1", "Potency": "inactive"},
      {"smiles": "CCN[C@@H]1C[C@H](N)[C@@H](OC2OC(CN)=CCC2N)[C@H](O)[C@H]1O[C@H]1OC[C@](C)(O)[C@H](NC)[C@H]1O", "note": "(some centres not stated)", "activity change, negative = cytotoxicity": "-0.808% [at 0.462 µM] (inactive)"},
      {"smiles": "CCOC(=O)c1ccc(N)cc1", "Potency": "inactive"},
      {"smiles": "CN(C)CCC[C@@]1(c2ccc(F)cc2)OCc2cc(C#N)ccc21", "Potency": "inactive"},
      {"smiles": "CCCCCCCCCCCCCCCC(=O)O", "Potency": "inactive"},
      {"smiles": "CCC1Nc2cc(Cl)c(S(N)(=O)=O)cc2S(=O)(=O)N1", "note": "(configuration not stated)", "Potency": "inactive"},
      {"smiles": "CN1CCN(c2c(F)cc3c(=O)c(C(=O)O)cn4c3c2SCC4)CC1", "Potency": "inactive"},
      {"smiles": "CNCCc1ccccn1", "Potency": "inactive"},
      {"smiles": "CC(=O)NCCCCCC(=O)O", "Potency": "inactive"},
      {"smiles": "CCCc1ncc(C[n+]2ccccc2C)c(N)n1", "Potency": "inactive"},
      {"smiles": "CC(C)(C)CC(C)(C)c1ccc(O)c(-n2nc3ccccc3n2)c1", "Potency": "inactive"},
      {"smiles": "CCN(CC)CCNC(=O)COc1ccc(OC)cc1", "Potency": "inactive"},
      {"smiles": "COc1cc(C(=O)N2CCCCCCC2)cc(OC)c1OC", "Potency": "inactive"},
      {"smiles": "CCOC(=O)C(C#N)=C(c1ccccc1)c1ccccc1", "Potency": "inactive"},
      {"smiles": "Cc1cc(-c2ccccc2)nnc1NCCN1CCOCC1", "Potency": "inactive"},
      {"smiles": "CC[N+](C)(CC)CCOC(=O)C(O)(c1ccccc1)C1CCCCC1", "note": "(configuration not stated)", "Potency": "inactive"},
      {"smiles": "C[C@@H](O)[C@H]1C(=O)N2C(C(=O)O)=C(S[C@@H]3CN[C@H](CNS(N)(=O)=O)C3)[C@H](C)[C@H]12", "Potency": "inactive"},
      {"smiles": "CC(C)(C)NC[C@H](O)COc1nsnc1N1CCOCC1", "Potency": "inactive"},
      {"smiles": "CC(=O)O[C@H]1C[C@@H]2CC[C@@H]3[C@H](CC[C@@]4(C)[C@H]3C[C@H]([N+]3(C)CCCCC3)[C@@H]4OC(C)=O)[C@@]2(C)C[C@@H]1N1CCCCC1", "Potency": "inactive"},
      {"smiles": "CCCN(CCC)S(=O)(=O)c1ccc(C(=O)O)cc1", "Potency": "inactive"},
      {"smiles": "CC(C)(C)NCC(O)COc1cccc2c1C[C@H](O)[C@H](O)C2", "note": "(some centres not stated)", "Potency": "inactive"},
      {"smiles": "NC(=O)C1(N2CCCCC2)CCN(CCCC(=O)c2ccc(F)cc2)CC1", "Potency": "inactive"},
      {"smiles": "CC(=O)Nc1ncc([N+](=O)[O-])s1", "Potency": "inactive"},
      {"smiles": "FC1(F)C(F)(F)C(F)(F)C2(F)C(F)(F)C(F)(F)C(F)(F)C(F)(F)C2(F)C1(F)F", "note": "(configuration not stated)", "Potency": "inactive"}
    ]}
  ]
}
